Seven molecules from PubChem BioAssay (NCI) can be followed below.

What all share (experiment): NCI-60 one-dose screen, 48 h (100 = growth as untreated, 0 = no growth, -100 = all killed)
The test system of one experiment is MOLT-4 leukemia. The conditions noted are these: 10 µM.
The next experiment has as its system RPMI-8226 leukemia. The conditions noted are these: 10 µM.
A further experiment deals with OVCAR-8 ovarian. The settings on record: 10 µM.
For another experiment, the system named is OVCAR-5 ovarian. The settings on record: 10 µM.
The next experiment deals with OVCAR-4 ovarian. The conditions noted are these: 10 µM.
The test system of another experiment is SK-OV-3 ovarian. The conditions noted are these: 10 µM.
Another experiment concerns OVCAR-3 ovarian. The conditions noted are these: 10 µM.
A further experiment has as its system HS 578T breast. The conditions noted are these: 10 µM.
The subject of the next experiment is NCI/ADR-RES ovarian. The settings on record: 10 µM.
In a further experiment the test system is T-47D breast. The settings on record: 10 µM.
The test system of a further experiment is BT-549 breast. The conditions noted are these: 10 µM.
In another experiment the test system is MDA-MB-435 melanoma. The settings on record: 10 µM.
The test system of a further experiment is SW-620 colon. The settings on record: 10 µM.
The test system of another experiment is MCF7 breast. The conditions noted are these: 10 µM unless noted.
The next experiment relates to HCT-116 colon. The conditions noted are these: 10 µM.
The next experiment has as its system KM12 colon. The settings on record: 10 µM.
The subject of another experiment is SR leukemia. The settings on record: 10 µM.
A further experiment concerns IGROV1 ovarian. The settings on record: 10 µM.
A further experiment deals with HCC-2998 colon. The settings on record: 10 µM.

About 83,000 compounds went through this panel and 20% of them were active in at least one assay; those are over-represented in the sample as a whole.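 Activity criterion: percent growth below 10, measured after cells in 96-well plates were exposed to a single compound concentration for 48 hours.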 Values without a mark were called inactive. Activity calls are given as the source filed them.

For `O=[N+]([O-])c1ccc(N2CCOCC2)c2c1no[n+]2[O-]`, the growth in the experiment on MOLT-4 leukemia was 3.12% (active); in the experiment with RPMI-8226 leukemia, -7.12% (active); in the experiment with OVCAR-8 ovarian, 28.1%; with OVCAR-5 ovarian, 43.8%; in the experiment on OVCAR-4 ovarian, -6.35% (active); with SK-OV-3 ovarian, 7.59% (active). In addition, the growth in the experiment with OVCAR-3 ovarian was -34.3% (active); in the experiment with HS 578T breast, 1.69% (active); with NCI/ADR-RES ovarian, 16.3%; with T-47D breast it was 2.59% (active); in the experiment on BT-549 breast, -41.5% (active); in the experiment with MDA-MB-435 melanoma it was 29.2%. In addition, the growth with SW-620 colon was 3.22% (active); in the experiment on MCF7 breast, 13.7%; with HCT-116 colon it was -25.9% (active); with KM12 colon, -73.5% (active).
For `C/C1=C\[C@H](C)C[C@H](C)OC(=O)C[C@H](c2ccc(O)cc2)NC(=O)[C@@H](Cc2c(Br)[nH]c3ccccc23)N(C)C(=O)[C@H](C)NC(=O)[C@@H](C)C1`, the growth in the experiment on MOLT-4 leukemia was 2.89% (active); in the experiment on SR leukemia, -3.88% (active); with RPMI-8226 leukemia, -56.9% (active); with OVCAR-5 ovarian it was -35.1% (active); in the experiment on OVCAR-4 ovarian, -54.6% (active); in the experiment with SK-OV-3 ovarian it was -20.9% (active). Besides, the growth in the experiment on IGROV1 ovarian is -79.1% (active); in the experiment on OVCAR-3 ovarian, -44.9% (active); with HS 578T breast, -40.4% (active); in the experiment on NCI/ADR-RES ovarian it was -21.9% (active); with T-47D breast, 4.52% (active); with BT-549 breast it was -76.6% (active). Besides, the growth is -12.2% (active) in the experiment with MDA-MB-435 melanoma; 6.45% (active) in the experiment with SW-620 colon; 9.48% (active) with MCF7 breast; 0.922% (active) in the experiment on HCT-116 colon; -86.3% (active) in the experiment on HCC-2998 colon; -4.41% (active) with KM12 colon.
`CC[C@@]1(O)C[C@H](OC2CC(N(C)C)C(O)C(C)O2)c2c(cc3c(c2O)C(=O)c2c(O)ccc(O)c2C3=O)[C@H]1C(=O)OC` (stereo partly specified): the growth is -19.5% (active) in the experiment on MOLT-4 leukemia; -18.2% (active) in the experiment with SR leukemia; -32.6% (active) in the experiment on RPMI-8226 leukemia; -87% (active) in the experiment with OVCAR-5 ovarian; -44.2% (active) with OVCAR-4 ovarian; -68.9% (active) in the experiment with SK-OV-3 ovarian. Besides, the growth in the experiment on IGROV1 ovarian is -68.3% (active); in the experiment on OVCAR-3 ovarian it was -41.6% (active); in the experiment with NCI/ADR-RES ovarian it was -64.1% (active); with T-47D breast it was -42% (active); in the experiment on BT-549 breast, -80.2% (active); in the experiment with MDA-MB-435 melanoma, -95.7% (active). The growth was -90.5% (active) in the experiment with SW-620 colon, -39.6% (active) in the experiment on MCF7 breast, -70.5% (active) with HCT-116 colon and -58.1% (active) with KM12 colon.
Consider `COc1ccccc1/C=C/[N+](=O)[O-]`, for which the growth in the experiment on MOLT-4 leukemia is 53.3%; in the experiment on SR leukemia, -11.9% (active); in the experiment with OVCAR-8 ovarian it was 63.3%; in the experiment with OVCAR-5 ovarian, 85.6%; in the experiment with SK-OV-3 ovarian it was 113%; with IGROV1 ovarian, 53%. The growth is 49.9% with OVCAR-3 ovarian; 79% with HS 578T breast; 91.4% in the experiment on NCI/ADR-RES ovarian; 50.7% in the experiment on T-47D breast; 82.4% with BT-549 breast; 39.3% in the experiment on MDA-MB-435 melanoma. Further, the growth in the experiment with SW-620 colon is 58.8%; in the experiment with MCF7 breast, 28.8%; in the experiment with HCT-116 colon, 36.2%; with KM12 colon, 65.9%.
As to `CC12OOC(c3ccccc31)c1c2ccc2ccccc12` (stereo unspecified), the growth in the experiment with MOLT-4 leukemia was -58.3% (active); in the experiment with SR leukemia, -18.8% (active); in the experiment with RPMI-8226 leukemia, -33.8% (active); in the experiment on OVCAR-5 ovarian, 66.1%; with OVCAR-4 ovarian it was -57.7% (active); with SK-OV-3 ovarian, 95.8%. Also, the growth in the experiment with OVCAR-3 ovarian was -92.4% (active); in the experiment on HS 578T breast, 91.6%; in the experiment with NCI/ADR-RES ovarian, 50.3%; in the experiment with T-47D breast, -28.8% (active); in the experiment on BT-549 breast, -82.2% (active); in the experiment on MDA-MB-435 melanoma it was 46.2%. For the same molecule, the growth with SW-620 colon was -52.1% (active); in the experiment with MCF7 breast, 48.5%; with HCT-116 colon, -94.5% (active); in the experiment with HCC-2998 colon, -91.7% (active); in the experiment on KM12 colon, -53.1% (active).
As for `COC(C(=O)C(O)C(C)O)C1Cc2cc3cc(OC4CC(OC(C)=O)C(OC5CC(O)C(OC)C(C)O5)C(C)O4)cc(O)c3c(O)c2C(=O)C1OC1CC(OC2CC(OC3CC(C)(O)C(OC(=O)C(C)C)C(C)O3)C(O)C(C)O2)C(O)C(C)O1` (stereo unspecified), the growth is -25.4% (active) in the experiment on MOLT-4 leukemia; -23.4% (active) in the experiment on SR leukemia; -32.4% (active) in the experiment with RPMI-8226 leukemia; -43.5% (active) in the experiment with OVCAR-5 ovarian; -0.721% (active) with OVCAR-4 ovarian; 9.37% (active) in the experiment with SK-OV-3 ovarian. Also, the growth in the experiment on IGROV1 ovarian was -39.4% (active); in the experiment on OVCAR-3 ovarian, -4.25% (active); with NCI/ADR-RES ovarian it was 47.4%; in the experiment with T-47D breast, -24.1% (active); with BT-549 breast, -74.8% (active); in the experiment with MDA-MB-435 melanoma it was -89.4% (active). In addition, the growth was -12% (active) in the experiment on SW-620 colon; 1.47% (active) in the experiment with MCF7 breast; -40.2% (active) with HCT-116 colon; -94.4% (active) with HCC-2998 colon; -10.4% (active) in the experiment with KM12 colon.
Consider `C#CC1(O)CCC(C(C)(C)C)CC1` (stereo unspecified), for which the growth is 114% in the experiment with MOLT-4 leukemia; 113% in the experiment on SR leukemia; 102% in the experiment with RPMI-8226 leukemia; 95.5% with OVCAR-8 ovarian; 105% in the experiment on OVCAR-5 ovarian; 116% in the experiment on OVCAR-4 ovarian. For the same molecule, the growth is 119% in the experiment with SK-OV-3 ovarian; 103% in the experiment with OVCAR-3 ovarian; 106% in the experiment on NCI/ADR-RES ovarian; 111% in the experiment on T-47D breast; 122% in the experiment with BT-549 breast; 89.8% with MDA-MB-435 melanoma. Besides, the growth in the experiment with SW-620 colon was 106%; with MCF7 breast, 99%; in the experiment with HCT-116 colon it was 108%; with KM12 colon, 100%.
